Laboratory results as given in the supplement of paper PMC6555819.

Columns and labels:
Assay in all cases: PBM binding z-score (relative to random genomic background probes); higher = stronger binding; sequences stand for … in GC…GCGATTGACAGCGTAGAATGAAGG
[1] = test system: RARb homodimer (NR concentration 270 nM)
Method in brief: (§1)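 On custom Agilent 4×180K arrays, double-stranded probes with 34-nt variable regions carried direct-repeat seeds, single-nucleotide variants, half-site ablations or random human genomic background. Ligand-free nuclear receptor dimers were applied for 1 h, and binding was read with antibodies against each partner (one per run). Binding z-scores come from regression-normalized fluorescence, with the random background probes as reference.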

[2] = test system: RARg:RXRa (NR concentration 270 nM, RXRa partner concentration 90 nM)
Method in brief: as §1

[3] = test system: RARg homodimer (NR concentration 270 nM)
Method in brief: as §1

[4] = test system: RXRa DBDmut IVT, anti-RXR (DBD mutation: RXRa K156A/R161A, NR concentration 90 nM)
Method in brief: as §1

[5] = test system: RXRa homodimer (NR concentration 180 nM)
Method in brief: as §1

[6] = test system: THRa:RXRa (NR concentration 90 nM, RXRa partner concentration 90 nM)
Method in brief: as §1

[7] = test system: THRa homodimer (NR concentration 90 nM)
Method in brief: as §1

[8] = test system: VDR homodimer (NR concentration 270 nM)
Method in brief: as §1

Sequence	PBM binding z-score [1]	PBM binding z-score [2]	PBM binding z-score [3]	PBM binding z-score [4]	PBM binding z-score [5]	PBM binding z-score [6]	PBM binding z-score [7]	PBM binding z-score [8]
TATAGTTGGTCAAAGGTCACACACTCGAAATGCG	5.04	7.01	6.33	0.941	8.14	4.24	1.79	2.12
TCAAATAGGTAAAGGTGAAAGTCGAACGATATGA	1.73	1.78	1.49	1.55	2.33	1.32	-0.328	0.351
TGAATGAGGTTATAAGATAAGGGAACGTTGCAAA	0.00548	1.36	1.01	0.619	1.79	1.68	0.04	0.0331
TCTTGTAGATCAATAGAGCTTAAGAAAGTGCGCT	-1.12	-0.405	-0.425	-0.034	-0.343	-0.676	-1.11	-0.773
GGAACGAGGGCAAAGATGATAGCATCTGTCGACG	0.55	1.1	1.59	2.33	1.02	0.506	-0.734	0.578
ATTTCTAGGTAAAGTTCAGTGAAAGATCGATAGA	2.55	2.02	2.7	1.59	1.44	1.48	0.574	2.39
AGTAAAAGTTCAGGACGAGGTAACGTAAAGCACG	2.91	4.29	4.25	2.76	2.3	3.78	2.01	1.89
